Measured values as given in the supplement of paper PMC8975748.
Structures can show the parent of a compound that is named as a salt.

Each compound was assayed on Saccharomyces cerevisiae BY4741 SeMeCo community (assay: z-score of subpopulation abundance vs DMSO median, subpopulation auxotrophic for M; higher = larger share of this subpopulation than in DMSO controls). Conditions: 10 µM; 24 h; SM minimal medium; subpopulation (auxotrophy): M.
Method: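 Fluorescent four-plasmid SeMeCo (self-establishing metabolically cooperating S. cerevisiae BY4741 community; plasmids pH-mRuby2, pL-mWasabi, pU-eCFP, pM-TagRFP657) was grown 24 h in minimal SM medium with each Selleck FDA-approved drug at 10 µM in 384-well plates. Cells were fixed and imaged by high-content confocal microscopy. For each auxotrophic subpopulation (and the prototroph), a z-score gives the deviation from the DMSO vehicle-control population median.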

Compound | z-score of subpopulation abundance
C[C@]1(COc2ccc(N3CCC(Oc4ccc(OC(F)(F)F)cc4)CC3)cc2)Cn2cc([N+](=O)[O-])nc2O1 [Delamanid] | -0.38
Clc1ccc(C(Cn2ccnc2)OCc2c(Cl)cccc2Cl)c(Cl)c1 (stereo not given) [Isoconazole nitrate] | -0.17
CC(=O)OC1CC2(C)C(CC(O)C3C4(C)CCC(O)C(C)C4CCC32C)C1=C(CCC=C(C)C)C(=O)O (stereo not given) [Fusidine] | 0.14
Cc1nnc(NS(=O)(=O)c2ccc(N)cc2)s1 [Sulfamethizole] | -0.46
Clc1ccc(COC(Cn2ccnc2)c2ccc(Cl)cc2Cl)cc1 (stereo not given) [Econazole] | -1.6
N[C@@H](CCC(=O)O)C(=O)O [(S)-Glutamic acid] | -0.4
CC(C)c1c(C(=O)Nc2ccccc2)c(-c2ccccc2)c(-c2ccc(F)cc2)n1CC[C@@H](O)C[C@@H](O)CC(=O)O [Atorvastatin] | -2.26
CCN(CC)CC#CCOC(=O)C(O)(c1ccccc1)C1CCCCC1 (stereo not given) [Oxybutynin chloride] | -0.21
O=C1CN(/N=C/c2ccc(-c3ccc([N+](=O)[O-])cc3)o2)C(=O)N1 [Dantrolene sodium hemiheptahydrate] | 3.93
COc1cc(/C=C/C(=O)N2CCN(CC(=O)N3CCCC3)CC2)cc(OC)c1OC [Cinepazide maleate] | 0
CCOC(=O)C1=C(COCCN)NC(C)=C(C(=O)OC)C1c1ccccc1Cl (stereo not given) [Amlodipine Besylate] | 5.2
COc1ccc2c(c1)c(CC(=O)O)c(C)n2C(=O)c1ccc(Cl)cc1 [Indomethacin] | -0.33
C#C[C@]1(O)CC[C@H]2[C@@H]3CCC4=Cc5oncc5C[C@]4(C)[C@H]3CC[C@@]21C [Danazol] | -0.89
C[N+]1(C)CCC(OC(=O)C(O)(c2ccccc2)C2CCCC2)C1 (stereo not given) [Glycopyrrolate] | 0.07
CCCCCOc1ccc(-c2ccc(-c3ccc(C(=O)N[C@H]4C[C@@H](O)[C@@H](O)NC(=O)[C@@H]5[C@@H](O)[C@@H](C)CN5C(=O)[C@H]([C@@H](C)O)NC(=O)[C@H]([C@H](O)[C@@H](O)c5ccc(O)cc5)NC(=O)[C@@H]5C[C@@H](O)CN5C(=O)[C@H]([C@@H](C)O)NC4=O)cc3)cc2)cc1 | -11.7
C1N2CN3CN1CN(C2)C3 [Methenamine] | 0.26
C[C@@H](c1ncncc1F)[C@](O)(Cn1cncn1)c1ccc(F)cc1F [Voriconazole] | 0.27
Clc1ccc2c(N3CCN(CCCN4CCN(c5ccnc6cc(Cl)ccc56)CC4)CC3)ccnc2c1 [Piperaquine phosphate] | 1.85
CCC[C@@H]1C[C@@H](C(=O)N[C@@H]([C@H]2O[C@H](SC)[C@H](OP(=O)(O)O)[C@@H](O)[C@H]2O)[C@H](C)Cl)N(C)C1 [Clindamycin Phosphate] | 0.65
CN(C)[C@@H]1C(=O)C(C(N)=O)=C(O)[C@@]2(O)C(=O)C3=C(O)c4c(O)ccc(Cl)c4[C@@H](O)[C@H]3C[C@@H]12 [Demeclocycline HCl] | -1.78

Compound | z-score of subpopulation abundance
Cc1cc(NS(=O)(=O)c2ccc(N)cc2)no1 [Sulfamethoxazole sodium] | 0.79
Oc1ccc([C@H]2COc3cc(O)ccc3C2)cc1 [Equol] | 0.37
CN[C@@H]1[C@H](O[C@H]2[C@H](O[C@H]3[C@H](O)[C@@H](O)[C@H](N=C(N)N)[C@@H](O)[C@@H]3N=C(N)N)O[C@@H](C)[C@]2(O)C=O)O[C@@H](CO)[C@H](O)[C@H]1O [Streptomycin sulfate] | -0.43
Cc1onc(-c2ccccc2)c1C(=O)N[C@@H]1C(=O)N2[C@@H]1SC(C)(C)[C@@H]2C(=O)O [Oxacillin sodium monohydrate] | 0.02
C[N+](C)(C)CCO.[Cl-] [Choline Chloride] | -1.56
CN1C[C@@H]2C[C@H]1CN2c1cc2c(cc1F)c(=O)c(C(=O)O)cn2C1CC1 [Danofloxacin Mesylate] | 0.03
C[C@@H](O)[C@H]1C(=O)N2C(C(=O)[O-])=C(SC3Cn4cnc[n+]4C3)[C@H](C)[C@H]12 (stereo not given in full) [Biapenem] | 1.3
C/C=C\c1ccc(O)c(OC)c1 [Isoeugenol] | 0.59
O=C1c2cccc3c2[C@H](CCC3)CN1[C@@H]1CN2CCC1CC2 [Palonosetron] | -0.21
CC/C(=C(/CC)c1ccc(O)cc1)c1ccc(O)cc1 [Diethylstilbestrol] | 0.52
O=C1c2c(O)ccc(O)c2C(=O)c2c(NCCNCCO)ccc(NCCNCCO)c21 [Mitoxantrone 2HCl] | -14
C[C@]12CC[C@@H]3c4ccc(OS(=O)(=O)O)cc4CC[C@H]3[C@@H]1CCC2=O [Estropipate] | 0.08
O=C(O)CCC(=O)Nc1ccc(S(=O)(=O)Nc2nccs2)cc1 [Succinylsulfathiazole] | -0.13
Nc1nc(=O)[nH]cc1F [Flucytosine] | -3.75
CN1CC(=O)N2[C@H](c3ccc4c(c3)OCO4)c3[nH]c4ccccc4c3C[C@@H]2C1=O [Tadalafil] | 0.2
COc1cc(O)c(C(=O)Nc2nc(C(=O)NCCN(C(C)C)C(C)C)cs2)cc1OC [Acotiamide hydrochloride] | -0.47
c1cnc2cc3c(cc2n1)[C@@H]1CNC[C@H]3C1 [Varenicline Tartrate] | -0.55
CC1=C(CC(=O)O)c2cc(F)ccc2/C1=C\c1ccc([S+](C)[O-])cc1 (stereo not given) [Sulindac] | 0.53
CC[C@@]1(O)C(=O)OCc2c1cc1n(c2=O)Cc2cc3c(CN(C)C)c(O)ccc3nc2-1 [Topotecan HCl] | 1.3
CC(C)N1CCN(c2ccc(OCC3COC(Cn4cncn4)(c4ccc(Cl)cc4Cl)O3)cc2)CC1 (stereo not given) [Terconazole] | -1.43
